Source: PubChem BioAssay
LASV entry inh = blocks Lassa virus binding to or entry into cells; actives 1.2% (n = 300,000); Lassa virus pseudotype entry inhibition, cell reporter; Potency, µM (highest dose often 37.9 µM), for the others: top-dose activity change, negative = inhibition, hits mostly inhibitors; calls by dose curve; tested in HEK293 cells; also: potency is read from the fitted curve at half-maximal effect; % is scaled to controls: 0 for no effect and ±100 for the full control effect; nearly all actives have a fitted effect of over 50% in size
Pf growth 96h = P. falciparum growth inhibition at 96 hour, primary screen for plastid delayed-death inhibitors | P. falciparum luciferase reporter growth, 96 h | actives 6.9% (n = 320,000) | Potency, µM (doses to about 28.7 µM), for the others: at the top dose activity change, negative = inhibition, hits mostly inhibitors | AID 504834; also: potency is read from the fitted curve at half-maximal effect; % is scaled to controls: 0 for no effect and ±100 for the full control effect
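Delayed-death screen, second-generation endpoint: infected erythrocytes, 2% hematocrit, 0.05% parasitemia final; 96 hours at 37 C, 5% CO2; luciferase detection reagent; luminescence decrease equals reduced growth.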
Marburg entry inh = blocks Marburg virus binding to or entry into cells | Marburg virus pseudotyped entry inhibition, cell reporter | Potency, µM (top dose mostly 37.8 µM), inactives show at the top dose activity change, negative = inhibition, hits mostly inhibitors | actives 1.8% (n = 300,000); calls by dose curve; tested in HEK293 cells; also: potency is read from the fitted curve at half-maximal effect; % is scaled to controls: 0 for no effect and ±100 for the full control effect
Pf growth 48h = inhibits P. falciparum growth in the first generation, 48 h | actives 5.9% (n = 310,000) | AID 504832 | Potency, µM (series often up to 28.7 µM), without a hit: at the top dose activity change, negative = inhibition, most hits filed as inhibitors | P. falciparum luciferase growth in erythrocytes, 48 h; also: potency is read from the fitted curve at half-maximal effect; % is scaled to controls: 0 for no effect and ±100 for the full control effect
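First compound was added to culture medium, then infected red cells at 0.1% parasitemia and 2% hematocrit (final). After incubation at 37 C under 5% CO2, luciferase detection reagent was dispensed and light output recorded.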
Shiga toxin inh = blocks Shiga toxin action in Vero cells. inhibition, % at 38.7 µM. actives 9.2% (n = 290,000). Vero cells, Shiga toxin protein synthesis inhibition reporter; in the data active = inhibition mostly above about 28%, no sharp cut-off; inactive = mostly below about 43%; also: 0% is about no effect
CHX counter = counter-screen for Shiga toxin inhibitors: cycloheximide protein synthesis inhibition | cell reporter, cycloheximide protein synthesis inhibition counterscreen | max response, % | actives 12% (n = 300,000); in the data active = max response mostly above about 13%, no sharp cut-off; inactive = mostly below about 14%; also: read at 38.3 µM for the half of the compounds with a filed dose; 0% is about no effect
The depositor's hits bear a star; [ ] = remark or other dose. An excerpt weighted towards active compounds, which were near 19% of everything screened. Unless noted, calls follow the shape of the dose curve; as a rule, active = well fitted inhibition curve with a large enough effect; inconclusive = small, poorly fitted or top-dose-only effect, or another doubt; inactive = no such curve, though single readings can be large or run the other way.

What do the screens show for `CSCCCc1cn([C@@H](CO)C(=O)NCCCCCCCCCCC(=O)N2CCNCC2)nn1`?
Pf growth 96h: -77.3%; Pf growth 48h: 14.7µM*

How did COc1ccc(N2CCN(CCCNC(=O)c3c(C)nn(-c4ccc(F)cc4)c3-n3cccc3)CC2)cc1 do in these assays?
LASV entry inh: -20.8%[46.1 µM]

What do the screens show for `c1ccc2c(c1)Sc1ccccc1-n1cnnc1-2`?
LASV entry inh: -3.8%; Pf growth 96h: 9.28µM*; Marburg entry inh: -2.4%; Pf growth 48h: inconclusive; Shiga toxin inh: -8.4; CHX counter: -1.0

Results for CN1C(=O)NC(c2ccc(O)cc2)C2=C1CN(c1ccc(O)cc1)C2=O (stereo unspecified) ?
LASV entry inh: inconclusive; Pf growth 96h: inconclusive; Marburg entry inh: 16.0%[46.1 µM]; Pf growth 48h: 5.4%; Shiga toxin inh: -10.3; CHX counter: -2.1

Results for CC(C)C(NC(=O)C1CCCCC1)C(=O)Nc1ccc2c(c1)OCCO2 (stereo unspecified) ?
LASV entry inh: 13.2%; Pf growth 96h: inconclusive; Marburg entry inh: inconclusive; Pf growth 48h: 85.2%; Shiga toxin inh: active; CHX counter: 63.2*

How did Cc1ccc(NC(=O)N(Cc2ccc3c(c2)OCO3)Cc2cc3cc4c(cc3[nH]c2=O)OCCO4)cc1 do in these assays?
LASV entry inh: inconclusive; Marburg entry inh: inconclusive; Pf growth 48h: 1.31µM*; Shiga toxin inh: -17.0; CHX counter: 1.6

Results for Cn1c(C(=O)N2CCCC(C(=O)NCCN3CCOCC3)C2)cc2sccc21 (stereo unspecified) ?
LASV entry inh: 13.8%; Pf growth 96h: 12.0%; Marburg entry inh: 13.1%; Shiga toxin inh: -16.3; CHX counter: -2.2

Results for CC(=O)c1ccc(NC(=O)CN2CCN(S(=O)(=O)c3ccc4ccccc4c3)CC2)cc1 ?
Pf growth 96h: -18.7%; Pf growth 48h: inconclusive

What do the screens show for `COc1ccc(COCC(O)CN2CCC(CN3C(=O)c4cccc5cccc(c45)C3=O)CC2)cc1OC` (stereo unspecified)?
LASV entry inh: inconclusive; Pf growth 96h: 11.7µM*; Marburg entry inh: 9.2µM*; Pf growth 48h: inconclusive; Shiga toxin inh: -7.6; CHX counter: -6.1

Results for Cc1c(NS(=O)(=O)c2ccc3c(c2)OCCO3)cccc1-c1nc2cccnc2s1 ?
Pf growth 96h: inconclusive; Marburg entry inh: 0.5%; Pf growth 48h: -14.4%; Shiga toxin inh: 2.2; CHX counter: 16.1

How did O=C(COC(=O)c1nc(Cl)ccc1Cl)Nc1ccccc1OC(F)F do in these assays?
LASV entry inh: -0.8%; Pf growth 96h: 44.6%; Marburg entry inh: 13.0%; Pf growth 48h: 4.7%; Shiga toxin inh: 4.6; CHX counter: -1.7

How did COc1ccc(S(=O)(=O)N(n2c(C)nnc2-n2nc(C)cc2C)S(=O)(=O)c2ccc(OC)cc2)cc1 do in these assays?
LASV entry inh: 13.0%; Pf growth 96h: -7.7%; Marburg entry inh: 12.5%; Pf growth 48h: 8.8%; Shiga toxin inh: 20.3; CHX counter: 21.2*

How did O=C(N/N=C/c1ccccc1)c1ccc2c(c1)OCO2 do in these assays?
Pf growth 96h: inconclusive; Pf growth 48h: 254.0%; Shiga toxin inh: 23.7; CHX counter: 24.7

How did Cc1ccc(C(=O)Nc2ccc(S(=O)(=O)NCc3ccco3)cc2)cc1 do in these assays?
LASV entry inh: 21.8%; Pf growth 96h: 12.9%; Marburg entry inh: -16.8%; Shiga toxin inh: 36.5*; CHX counter: 37.6*

What do the screens show for `COc1ccc(-c2[nH]ncc2/C=N\NS(=O)(=O)c2ccccc2)cc1OC`?
LASV entry inh: 7.6%; Pf growth 96h: 2.1%; Marburg entry inh: 5.6%; Shiga toxin inh: -23.5; CHX counter: -0.5

How did Cc1ccc(C2=NNC(C(O)C(O)C(O)C(O)CO)S2)cc1 (stereo unspecified) do in these assays?
LASV entry inh: 7.9%; Pf growth 96h: 96.8%; Marburg entry inh: 14.8%[46.1 µM]; Shiga toxin inh: 56.0*; CHX counter: 24.8*

What do the screens show for `COc1cc(CNc2ccc(O)cc2)cc(Br)c1OCc1ccccc1F`?
LASV entry inh: inconclusive; Pf growth 96h: inconclusive; Marburg entry inh: inconclusive; Pf growth 48h: inconclusive; Shiga toxin inh: 5.2; CHX counter: 1.3

Results for CCc1ccc(-c2cc3c(=O)n(CC(=O)NCCCN4CCC(Cc5ccccc5)CC4)nc(C)n3n2)cc1 ?
Pf growth 96h: inconclusive; Pf growth 48h: inconclusive; Shiga toxin inh: -6.1; CHX counter: 0.5

What do the screens show for `Cc1ccnn1CC(=O)N/N=C/c1ccc([N+](=O)[O-])s1`?
Pf growth 96h: 7.38µM*; Pf growth 48h: inconclusive; Shiga toxin inh: -3.3; CHX counter: 0.5

How did Cc1ccc2[nH]c(=O)c(CN(C(=O)c3cccs3)c3ccccc3)cc2c1 do in these assays?
LASV entry inh: -10.7%; Pf growth 96h: inconclusive; Marburg entry inh: inconclusive; Pf growth 48h: -1.9%; Shiga toxin inh: 32.4; CHX counter: 2.9

Results for O=C(NC(=O)N1CCN(c2ccc(F)cc2)CC1)c1ccccc1 ?
LASV entry inh: -38.7%[14.3 µM]; Pf growth 96h: inconclusive; Marburg entry inh: inconclusive; Shiga toxin inh: 32.4; CHX counter: 19.7*

Results for C/C(=C\C(=O)c1ccc(Cl)cc1Cl)N(C)C ?
LASV entry inh: 4.7%[46.1 µM]; Pf growth 96h: 10.0%; Marburg entry inh: 12.9%[46.1 µM]; Pf growth 48h: inconclusive; Shiga toxin inh: 31.6*; CHX counter: 14.4

How did Cc1ccc(NC(=O)CN(C)Cc2cc(=O)n3ccsc3n2)cc1 do in these assays?
LASV entry inh: 2.0%[46.1 µM]; Pf growth 96h: 10.9%; Marburg entry inh: 27.4%[46.1 µM]; Pf growth 48h: 1.0%; Shiga toxin inh: -3.0; CHX counter: -1.8

How did O=C(Cn1ncc(Cl)c(Cl)c1=O)Nc1ccc2c(c1)OCO2 do in these assays?
Pf growth 96h: -4.3%; Pf growth 48h: -15.1%

What do the screens show for `N/C(=N\OC(=O)c1ccc(Cl)cc1Cl)c1cccnc1`?
Pf growth 96h: 4.65µM*; Pf growth 48h: -36.2%; Shiga toxin inh: 90.7*; CHX counter: 34.9*

What do the screens show for `CCCCOc1ccc(C(=O)N2CCNC(=O)C2CC(=O)OC(C)C)cc1` (stereo unspecified)?
Pf growth 96h: inconclusive; Pf growth 48h: 0.0%; Shiga toxin inh: -4.5; CHX counter: -1.3

What do the screens show for `CS(=O)(=O)c1ccc(Cl)c(NC(=O)COC(=O)/C=C/c2cnc3ccccc3n2)c1`?
Pf growth 96h: -0.3%; Pf growth 48h: 18.6%; Shiga toxin inh: 7.2; CHX counter: -2.9

What do the screens show for `O=C(O)c1ccc(/C=N/NC(=O)c2ccc3c(c2)OCCO3)cc1`?
Pf growth 96h: inconclusive; Pf growth 48h: -29.9%; Shiga toxin inh: 22.4; CHX counter: 20.8*

Results for CCOc1ccccc1NC(=O)CCN(c1ccc(C)cc1)S(=O)(=O)c1ccccc1 ?
LASV entry inh: inconclusive; Pf growth 96h: 11.7µM*; Marburg entry inh: 14.1µM*; Pf growth 48h: inconclusive; Shiga toxin inh: 11.8; CHX counter: -1.4

What do the screens show for `O=C(/C=C\c1ccc2c(c1)OCO2)Nc1c2c(nn1-c1ccc(Cl)cc1)CSC2`?
LASV entry inh: -9.8%; Pf growth 96h: 10.4µM*; Marburg entry inh: -19.1%; Pf growth 48h: inconclusive; Shiga toxin inh: -19.9; CHX counter: -3.6
